The source of these data is article PMC5540273 (PLoS ONE, 2017).

Test systems include DDR1; DDR2; DMPK; DYRK1A; DYRK1B; DYRK2; EGFR; EIF2AK1; EPHA1; EPHA2; EPHA3; EPHA4; EPHA5; EPHA6.
Common to all, as to conditions: concentration: 1 μM, replicates: in singlicate; n = 1
In a further experiment the test system is T1, DCAMKL2.
T1 construct: gene DCLK2

A further experiment concerns T2, DCAMKL3.
T2 construct: gene DCLK3

The next experiment relates to T3, DLK.
T3 construct: gene MAP3K12

In a further experiment the test system is T4, DMPK2.
T4 construct: gene CDC42BPG

A further experiment relates to T5, DRAK1.
T5 construct: gene STK17A

For the next experiment, the system named is T6, DRAK2.
T6 construct: gene STK17B
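Note: KINOMEscan kinase panel screen.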

Regarding `C[C@@H]1CC[C@@H](C(=O)Nc2ccccc2)CN1c1cc(-c2ccc3c(N)n[nH]c3c2)nc(N)n1` [GSK2286062], the “%Inh” value in the experiment with DCAMKL2 was 17%; in the experiment with DCAMKL3, 0%; with DDR1, 1%; in the experiment with DDR2, 22%; in the experiment with DLK it was 17%; in the experiment with DMPK2, 0%. In addition, the “%Inh” value in the experiment on DMPK was 0%; in the experiment on DRAK1, 18%; with DRAK2 it was 0%; in the experiment on DYRK1A, 3%; with DYRK1B it was 0%; in the experiment with DYRK2, 3%. The “%Inh” value in the experiment on EGFR was found to be 43%; with EIF2AK1, 0%; in the experiment on EPHA1, 1%; with EPHA2 it was 17%; in the experiment on EPHA3, 2%; with EPHA4 it was 0%. In addition, the “%Inh” value in the experiment on EPHA5 and in the experiment with EPHA6 was 0% in each case.
Regarding `FC(F)(F)c1ccc(/C=C/c2cncnc2Nc2ccc3[nH]c(Cc4ccccc4)nc3c2)cc1` [GW709199], the “%Inh” value is 7% with DCAMKL2; 21% in the experiment with DCAMKL3; 0% with DDR1; 36% in the experiment with DDR2; 0% with DLK; 0% with DMPK2. The “%Inh” value amounted to 0% with DMPK; 0% in the experiment on DRAK1; 7% in the experiment with DRAK2; 0% in the experiment on DYRK1A; 31% in the experiment with DYRK1B; 0% in the experiment on DYRK2. Further, the “%Inh” value with EGFR amounted to 46%; with EIF2AK1, 0%; in the experiment with EPHA1, 10%; with EPHA2, 12%; in the experiment on EPHA3, 0%; in the experiment on EPHA4 it was 0%. Also, the “%Inh” value in the experiment on EPHA5 and in the experiment with EPHA6 was 0% in each case.
Regarding `Cc1ccc(C)c(NC(=O)NC2CCN(c3ccnc(Nc4ccc(F)cc4)n3)C2)c1` (stereo not shown) [GSK1379720], the “%Inh” value in the experiment on DCAMKL2 is reported as 0%; in the experiment on DCAMKL3, 3%; in the experiment with DDR1 it was 0%; in the experiment on DDR2, 25%; with DLK, 0%; in the experiment with DMPK2, 0%. The “%Inh” value with DMPK came to 0%; in the experiment on DRAK1, 10%; with DRAK2 it was 0%; in the experiment on DYRK1A, 10%; in the experiment on DYRK1B it was 0%; in the experiment with DYRK2, 8%. In addition, the “%Inh” value was 0% in the experiment on EGFR; 0% in the experiment with EIF2AK1; 18% in the experiment on EPHA1; 0% in the experiment on EPHA2; 0% with EPHA3; 0% in the experiment with EPHA4. Also, the “%Inh” value in the experiment on EPHA5 and in the experiment on EPHA6 was 0% in each case.
On to `O=c1[nH]cc(-c2ccc(N3CCOCC3)cc2)c2sc(-c3cn[nH]c3)cc12` [GSK2276055], for which the “%Inh” value with DCAMKL2 came out at 0%; in the experiment on DCAMKL3, 0%; in the experiment on DDR1, 3%; in the experiment on DDR2 it was 0%; in the experiment with DLK it was 0%; in the experiment with DMPK2, 0%. Besides, the “%Inh” value was found to be 0% in the experiment with DMPK; 35% in the experiment with DRAK1; 11% with DRAK2; 99.8% in the experiment on DYRK1A; 100% in the experiment with DYRK1B; 89% in the experiment on DYRK2. The “%Inh” value worked out at 18% in the experiment with EGFR; 0% in the experiment on EIF2AK1; 0% with EPHA1; 0% in the experiment with EPHA2; 30% in the experiment on EPHA3; 0% in the experiment on EPHA4. Further, the “%Inh” value with EPHA5 and with EPHA6 was 0% each time.
With `COc1cccc(NC(=O)NC2CCN(c3ccnc(Nc4cc(OC)c(OC)c(OC)c4)n3)C2)c1` (stereo not shown) [GSK1379763], the “%Inh” value came out at 0% in the experiment on DCAMKL2; 0% in the experiment on DCAMKL3; 22% with DDR1; 24% with DDR2; 46% with DLK; 27% in the experiment on DMPK2. Moreover, the “%Inh” value with DMPK was 0%; with DRAK1, 0%; in the experiment with DRAK2 it was 0%; with DYRK1A it was 0%; in the experiment on DYRK1B, 15%; in the experiment with DYRK2, 4%. Besides, the “%Inh” value was found to be 12% with EGFR; 0% with EIF2AK1; 6% in the experiment with EPHA1; 0% with EPHA2; 0% in the experiment with EPHA3; 0% in the experiment on EPHA4. Besides, the “%Inh” value in the experiment with EPHA5 and in the experiment with EPHA6 was 0% throughout.
`Cl.NC(=O)c1cccc(Nc2nccc(Nc3ccc(Oc4c(Cl)cccc4Cl)c(Cl)c3)n2)c1` [GW659009]: the “%Inh” value with DCAMKL2 was 0%; in the experiment on DCAMKL3, 0%; with DDR1, 0%; in the experiment with DDR2, 0%; with DLK it was 0%; with DMPK2 it was 64%. Also, the “%Inh” value was 0% with DMPK; 0% with DRAK1; 0% in the experiment on DRAK2; 3% with DYRK1A; 0% with DYRK1B; 6% with DYRK2. For the same compound, the “%Inh” value in the experiment on EGFR is 99.5%; in the experiment on EIF2AK1, 13%; in the experiment on EPHA1 it was 0%; in the experiment with EPHA2 it was 0%; with EPHA3, 0%; with EPHA4 it was 0%. For the same compound, the “%Inh” value in the experiment with EPHA5 and with EPHA6 was 0% in each case.
On to `Cc1cccc(NC(=O)Nc2ccc(Oc3ncnc4ccn(C)c34)cc2)c1`, for which the “%Inh” value in the experiment on DCAMKL2 is 0%; in the experiment with DCAMKL3, 0%; with DDR1, 99.3%; in the experiment with DDR2, 98.7%; in the experiment with DLK, 0%; with DMPK2, 0%. In addition, the “%Inh” value in the experiment with DMPK is 0%; in the experiment on DRAK1, 0%; in the experiment on DRAK2 it was 0%; with DYRK1A, 0%; in the experiment with DYRK1B, 9%; with DYRK2 it was 0%. Moreover, the “%Inh” value with EGFR is listed as 1%; in the experiment on EIF2AK1, 0%; with EPHA1, 0%; in the experiment with EPHA2, 0%; in the experiment on EPHA3, 17%; in the experiment on EPHA4 it was 0%. In addition, the figures for the “%Inh” value in the experiment with EPHA5 and with EPHA6 were 9% and 28%, respectively.
In the case of `Cc1occc1-c1ncc(OC[C@@H](N)Cc2c[nH]c3ccccc23)cc1-c1ccc2[nH]nc(C)c2c1.O=C(O)C(F)(F)F` [GSK682037], the “%Inh” value with DCAMKL2 stood at 14%; in the experiment on DCAMKL3, 0%; with DDR1, 0%; with DDR2, 5%; with DLK, 1%; in the experiment with DMPK2, 67%. The “%Inh” value in the experiment on DMPK amounted to 95%; in the experiment on DRAK1 it was 0%; with DRAK2, 0%; in the experiment on DYRK1A, 15%; with DYRK1B, 0%; in the experiment on DYRK2, 26%. The “%Inh” value is 94.3% with EGFR; 0% with EIF2AK1; 0% in the experiment on EPHA1; 9% in the experiment on EPHA2; 29% in the experiment on EPHA3; 0% in the experiment on EPHA4. The “%Inh” value in the experiment with EPHA5 stood at 0%; in the experiment with EPHA6 it was 49%.
